This is part of a sample that, as a whole, favours compounds with a hit. Of some 83,000 tested, about 20% had one in any assay.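 Negative percent growth values reflect cell death: -40 means 40% of the cells present at the start died, and -100 means all died.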 A number with no mark means an inactive call. Active and inactive are the calls of the source. Rule for the calls: active = growth percent below 10; inactive = the rest.
Legend:
Assay in all cases: NCI-60 one-dose screen, 48 h (100 = growth as untreated, 0 = no growth, -100 = all killed)
Conditions in all cases: 10 µM unless noted
[1] = tested on: DU-145 prostate
[2] = tested on: K-562 leukemia
[3] = tested on: MALME-3M melanoma
[4] = tested on: MDA-MB-231 breast
[5] = tested on: RXF 393 renal
[6] = tested on: SF-268 CNS
[7] = tested on: SF-295 CNS
[8] = tested on: SF-539 CNS
[9] = tested on: UACC-257 melanoma
[10] = tested on: M14 melanoma
[11] = tested on: HCT-15 colon
[12] = tested on: HT29 colon
[13] = tested on: SNB-75 CNS
[14] = tested on: SNB-19 CNS
[15] = tested on: U251 CNS
[16] = tested on: PC-3 prostate
[17] = tested on: SK-MEL-5 melanoma
[18] = tested on: UACC-62 melanoma
[19] = tested on: LOX IMVI melanoma
[20] = tested on: SK-MEL-28 melanoma

Row | SMILES | growth [1] | growth [2] | growth [3] | growth [4] | growth [5] | growth [6] | growth [7] | growth [8] | growth [9] | growth [10] | growth [11] | growth [12] | growth [13] | growth [14] | growth [15] | growth [16] | growth [17] | growth [18] | growth [19] | growth [20]
1 | Cc1ccc(OCCOCCOCCOCCOc2ccc(C)n(O)c2=S)c(=S)n1O | 17.5% | 16.2% | 15.6% | 34.9% | 38.6% | 11.4% | 18.2% | 5.23% (active) | -9.07% (active) | -16.1% (active) | 28.5% | 23.9% | 33.1% | 15.3% | 9.43% (active) | 32.7% | -15.8% (active) | -0.19% (active) | 4.26% (active) | 31%
2 | COc1cc(-c2ccc(-c3ccc(C(=N)N)s3)s2)cc(OC)c1OC | 36.2% | -33.6% (active) | -90.7% (active) | 10% | 54.1% | 46.8% | 51% | -35.6% (active) | 75.7% | -53.4% (active) | 13.6% | 4.42% (active) | 75.5% | 47.6% | 1.13% (active) | 47.1% | 23.2% | 81.3% | -63.3% (active) | 7.05% (active)
3 | COc1cc2nc3cc([N+](=O)[O-])ccc3c(NCCCNCCO)c2cc1OC | -31.2% (active) | -19% (active) | -82.6% (active) | -54.5% (active) | -58.8% (active) | -46.8% (active) | -20.7% (active) | -36.2% (active) | -53.4% (active) | -66.5% (active) | 41.2% | 1.17% (active) | -74.2% (active) | -19% (active) | -45.5% (active) | -66.8% (active) | -93.9% (active) | -65.2% (active) | -63.7% (active) | -53.1% (active)
4 | O=C(Nc1ncc(Cc2ccccc2Cl)s1)c1ccc2c(c1)OCCO2 | 9.81% (active) | 8.27% (active) | 56.6% | 23.5% | 9.52% (active) | 41.2% | 11.7% | -8.75% (active) | 53.1% | 10.3% | 10.4% | 6.05% (active) | 3.37% (active) | 36% | 14.7% | 23.4% | -25.1% (active) | 27.9% | 23.6% | 76.3%
5 | O=C(Cn1cc(CSc2nc3ccccc3o2)nn1)Nc1ccc([N+](=O)[O-])cc1 | 108% | 92.6% | 104% | 91.5% | 108% | 91.8% | 102% | 101% | 110% | 96.2% | 106% | 93.9% | 79.4% | 96.3% | 97.9% | 92% | 99.1% | 68.5% | 94.5% | 105%
6 | Nc1nc(=O)n([C@H]2CC=C(CO)O2)cc1F | 107% | 96.5% | 97.9% | 101% | 99.3% | 99.3% | 102% | 107% | 95.4% | 105% | 101% | 91.9% | 102% | 96.3% | 95% | 92.1% | 100% | 92.4% | 92.5% | 105%
7 | Cn1cc(-c2ccc3c(Nc4cccc(NC(=O)Nc5cccc(F)c5)c4)ncnc3c2)cn1 | 41.8% | 4.38% (active) | 27.5% | 41.8% | -13.9% (active) | 46.7% | -13.2% (active) | 20.4% | 63.9% | 41.3% | 37.8% | 32.8% | 43.8% | 65% | 28.4% | 33.6% | 41.4% | 32.4% | 41.9% | 49.6%
8 | CNC1=C(Br)C(=O)c2c(C(=O)OC)c(C)nc(C)c2C1=O | 57.9% | 64.4% | -26.6% (active) | 71.6% | 63.5% | 73.5% | 78.3% | 82.8% | 56.1% | 31.4% | 36.8% | 19.8% | 139% | 82.9% | 71.1% | 48.9% | -90.9% (active) | 1.42% (active) | 35.3% | 91.3%
9 | CS(=O)(=O)c1cccc(Nc2ncc3cc(-c4ccccc4Cl)ccc3n2)c1 | 18.6% | 1.05% (active) | 11.8% | 3.46% (active) | -14.3% (active) | 19.9% | 20.9% | -10.5% (active) | 24.8% | 5.89% (active) | 12.1% | 1.92% (active) | -11.4% (active) | 36.2% | 16.6% | 12.3% | -49.1% (active) | 4.77% (active) | -6.95% (active) | 19.7%
10 | O=C(O)CCCN1C(=O)CSC1=S | 107% | 103% | 102% | 107% | 107% | 93.9% | 106% | 102% | 95.9% | 93.3% | 94.3% | 108% | 85.6% | 102% | 108% | 95.3% | 101% | 96.2% | 94.7% | 105%
11 | C=C(CNCCc1ccc(O)cc1)[C@@H]1CC[C@]2(CO)CC[C@]3(C)[C@H](CC[C@@H]4[C@@]5(C)CCC(N)C(C)(C)[C@@H]5CC[C@]43C)[C@@H]12 (stereo not given in full) | -68.6% (active) | -50.9% (active) | -86.2% (active) | -80.5% (active) | -90.9% (active) | -74.3% (active) | -82% (active) | -93.4% (active) | -77.3% (active) | -81.8% (active) | -79.3% (active) | -49.9% (active) | -97.8% (active) | -86.1% (active) | -84.4% (active) | -75.3% (active) | -95.2% (active) | -86.7% (active) | -86.7% (active) | -90.5% (active)
12 | CCn1c2ccccc2c2cc(C(O)c3cccc4ncccc34)ccc21 (stereo not given) | 8.08% (active) | 8.65% (active) | 57.7% | 24.3% | 40.6% | 28.6% | 18.4% | 6.53% (active) | 70.8% | -4.81% (active) | 11.6% | 8.32% (active) | 31.1% | 36.4% | 19.2% | 13.4% | -4.22% (active) | 16% | -8.41% (active) | 61.5%
13 | Nc1ccc(N)c2c1C(=O)c1cccc([N+](=O)[O-])c1C2=O | -15.9% (active) | 40.4% | 54.3% | 67.9% | 45.7% | 57.3% | 21.3% | 23.6% | 52.3% | 30.8% | 27.7% | 44.7% | 22.6% | 26.2% | 33.7% | 49.3% | 23.8% | 5.05% (active) | 22.4% | 102%
14 | CCOC(=O)C#Cc1c(CC(=O)OCC)nnn1[C@H]1O[C@@H](CO)[C@@H]2OC(C)(C)O[C@@H]21 | 94.5% | 10.3% | 26.6% | 105% | 3.65% (active) | 105% | 97.4% | 75.3% | 62.8% | 58.3% | -12.8% (active) | 29.2% | 76.4% | 97.7% | 96.9% | 89.4% | 97.2% | 84.8% | 47.3% | 86.6%

From PubChem BioAssay (NCI)
